Test results: the supplement of paper PMC13380429

Tested on: Vero E6 infected with SARS-CoV-2
Test: inhibition of SARS-CoV-2 cytopathic effect; higher = more antiviral protection, active = above 15
Details: 48 h

Measured: inhibition of SARS-CoV-2 cytopathic effect

CN(C(=O)CN(CCO)CC(=O)N(C)C(C)(C)Cc1ccccc1)C(C)(C)Cc1ccccc1 [oxethazaine]
inactive: 1 nM -2.13% | 8.33 nM -0.95% | 100 nM 0.87% | 833.33 nM -0.57% | 10000 nM -13.9%

O=C(O)CCC(=O)c1ccc(-c2ccccc2)cc1 [fenbufen]
inactive: 1 nM -1.6% | 8.33 nM 2.58% | 100 nM -0.25% | 833.33 nM -2.57% | 10000 nM -2.49%

CCOC(=O)[C@H](CCc1ccccc1)N[C@@H](C)C(=O)N(CC(=O)O)C1Cc2ccccc2C1 [delapril]
inactive: 1 nM -1.82% | 8.33 nM 0.71% | 100 nM 2.57% | 833.33 nM 2.28% | 10000 nM -1.55%

O=C(O)c1cc(-c2ccccc2)nc2ccccc12 [cinchophen]
inactive: 1 nM -0.85% | 8.33 nM -0.04% | 100 nM -2.56% | 833.33 nM 0.2% | 10000 nM 2.97%

OC(c1ccc(-c2ccc(CN3CCN(Cc4ccncc4)CC3)cc2)c(F)c1)(C(F)(F)F)C(F)(F)F
inactive: 1 nM -1.89% | 8.33 nM 0.74% | 100 nM -2.07% | 833.33 nM -1.4% | 10000 nM -1.46%

CC(C)(C)[C@]1(O)CC2OC(=O)CC23C(=O)OC2OC(=O)[C@H](O)C231 (stereo not given in full) [bilobalide]
inactive: 1 nM -0.27% | 8.33 nM 0.92% | 100 nM 0.44% | 833.33 nM -0.26% | 10000 nM -0.37%

O=C1NC(=O)c2c1c1c3ccccc3[nH]c1c1[nH]c3ccccc3c21 [arcyriaflavin-a]
inactive: 1 nM -5.59% | 8.33 nM -1.16% | 100 nM -3.16% | 833.33 nM -3.59% | 10000 nM -10.1%

O=C(NCc1ccc(OC(F)(F)F)cc1)C1c2ccccc2C(=O)N1C1CCOCC1 (stereo not given)
inactive: 1 nM -3.69% | 8.33 nM -4.75% | 100 nM -1.62% | 833.33 nM -1.7% | 10000 nM 2.59%

Nc1ncnc2c1c(-c1cnc3[nH]ccc3c1)nn2C1CCCC1
inactive: 1 nM -1.07% | 8.33 nM -0.16% | 100 nM 0.41% | 833.33 nM -3.88% | 10000 nM -16.5%

O=C(/C=C\n1cnc(-c2cc(C(F)(F)F)cc(C(F)(F)F)c2)n1)N1CC(F)(F)C1
inactive: 1 nM 2.37% | 8.33 nM -1.09% | 100 nM -2.84% | 833.33 nM -7.74% | 10000 nM -16.6%

O=C(NNc1ccccc1)c1ccncc1 [plurisin-1]
inactive: 1 nM 0.37% | 8.33 nM 1.32% | 100 nM 1.76% | 833.33 nM -2.79% | 10000 nM -6.02%

CCOC(=O)[C@@H](N)Cc1ccc(O)c(O)c1 [etilevodopa]
inactive: 1 nM 3.02% | 8.33 nM 1.51% | 100 nM 2.32% | 833.33 nM 0.72% | 10000 nM 0.9%

O=C(/C=C/c1ccccc1)NCCO [brolitene]
inactive: 1 nM -0.76% | 8.33 nM -1.09% | 100 nM -0.6% | 833.33 nM -2.74% | 10000 nM 1.92%

Cc1c(NC(=O)c2cccnc2)c(=O)n(-c2ccccc2)n1C [nifenazone]
inactive: 1 nM -4.14% | 8.33 nM 0.87% | 100 nM 1.34% | 833.33 nM -1.46% | 10000 nM 0.61%

CCCCCCCCCCCCCCCCOP(=O)([O-])OCC[N+](C)(C)C [miltefosine]
inactive: 1 nM -3.26% | 8.33 nM -0.08% | 100 nM 0.27% | 833.33 nM 0.17% | 10000 nM 3.55%

CC(=O)/N=c1/[nH]c(C)c(-c2ccc(Cl)c(S(=O)(=O)NCCO)c2)s1
inactive: 1 nM 0.03% | 8.33 nM -0.02% | 100 nM 1.03% | 833.33 nM 1.81% | 10000 nM 2.47%

CCOC(=O)[C@@H](C)Oc1cccc2c(=O)n(CC(=O)Nc3ccc4c(c3)OCCO4)ccc12
inactive: 1 nM -1.29% | 8.33 nM 1.77% | 100 nM 0.7% | 833.33 nM -5.6% | 10000 nM -5.98%

CN(C)C(=O)N[C@H]1CC[C@H](CCN2CCN(c3cccc(Cl)c3Cl)CC2)CC1 [cariprazine]
inactive: 1 nM -2.57% | 8.33 nM 1.1% | 100 nM -0.14% | 833.33 nM 3.01% | 10000 nM -3.84%

O=C1OC2(c3ccc(O)cc3Oc3cc(O)ccc32)c2ccccc21 [fluorescein]
inactive: 1 nM -8.63% | 8.33 nM -9.87% | 100 nM -11.5% | 833.33 nM -5.06% | 10000 nM -7.22%

C[C@@H](NC(=O)[C@@H](N)Cc1ccc(O)cc1)C(=O)NCC(=O)N(C)[C@@H](Cc1ccccc1)C(=O)N[C@H](CO)CC[S+](C)[O-] (stereo not given in full)
inactive: 1 nM -0.57% | 8.33 nM -1.1% | 100 nM -1.84% | 833.33 nM -0.24% | 10000 nM 0.65%

O=C(Nc1ccncc1)c1cc([N+](=O)[O-])ccc1Cl
inactive: 1 nM -0.14% | 8.33 nM 1.74% | 100 nM -1.69% | 833.33 nM -1.5% | 10000 nM 14.7%

Cc1nc2c(OCc3ccccc3)cccn2c1CC#N
inactive: 1 nM -1.06% | 8.33 nM 0.99% | 100 nM 2.87% | 833.33 nM 0.07% | 10000 nM 1.07%

CCOC(=O)CNC(=O)[C@@H]1CCCN1C(=O)Cc1ccccc1
inactive: 1 nM 0.67% | 8.33 nM -0.95% | 100 nM 3.29% | 833.33 nM 2.08% | 10000 nM 1.46%

Cn1cncc1[C@@](N)(c1ccc(Cl)cc1)c1ccc2c(c1)c(-c1cccc(Cl)c1)cc(=O)n2C [tipifarnib]
inactive: 1 nM 0.24% | 8.33 nM 0.1% | 100 nM 1.79% | 833.33 nM 2.2% | 10000 nM -9.4%

CN(c1ncccc1CNc1nc(Nc2ccc3c(c2)CC(=O)N3)ncc1C(F)(F)F)S(C)(=O)=O
inactive: 1 nM 0.16% | 8.33 nM 0.22% | 100 nM -1.3% | 833.33 nM -2.48% | 10000 nM -3.05%

CC[C@H]1[C@@H](O)[C@@H]2[C@H](CC[C@]3(C)[C@@H]([C@H](C)CCC(=O)O)CC[C@@H]23)[C@@]2(C)CC[C@@H](O)C[C@@H]12 [obeticholic-acid]
inactive: 1 nM 0.365% | 8.33 nM 1.41% | 100 nM 1.03% | 833.33 nM 2.73% | 10000 nM 1.65%

CN(C(=O)Cc1ccccc1)[C@H](CN1CCCC1)c1ccccc1
inactive: 1 nM -2.98% | 8.33 nM -0.14% | 100 nM 0.52% | 833.33 nM 0.85% | 10000 nM -1.59%

Cc1cc(C(C)(C)CC(C)(C)C)ccc1OCCOCC[N+](C)(C)Cc1ccccc1 [methylbenzethonium-chloride]
inactive: 1 nM -1.31% | 8.33 nM -1.52% | 100 nM -3.07% | 833.33 nM -0.46% | 10000 nM -4.8%

COC(=O)N[C@H](C(=O)N1CCC[C@H]1C(=O)Nc1ccc([C@@H]2CC[C@@H](c3ccc(NC(=O)[C@@H]4CCCN4C(=O)[C@@H](NC(=O)OC)C(C)C)cc3)N2c2ccc(C(C)(C)C)cc2)cc1)C(C)C [ombitasvir]
inactive: 1 nM -0.82% | 8.33 nM -0.6% | 100 nM -0.7% | 833.33 nM -1.11% | 10000 nM -1.21%

[N-]=[N+]=N[C@]1(CO)O[C@@H](n2ccc(N)nc2=O)[C@H](O)[C@@H]1O
inactive: 1 nM -1.63% | 8.33 nM 0.795% | 100 nM 0.87% | 833.33 nM 1.03% | 10000 nM -0.005%

CCC[C@H](Nc1nc(-c2ccc(NC(=O)NCC)c(OC)c2)ncc1C)c1cccnc1
inactive: 1 nM 0.07% | 8.33 nM -1.4% | 100 nM -1.33% | 833.33 nM -0.69% | 10000 nM -2.7%

CCCCCCc1ccc(O)cc1O.Nc1c2ccccc2nc2ccccc12 [acrisorcin]
inactive: 1 nM 1.59% | 8.33 nM 2.93% | 100 nM 1.22% | 833.33 nM 3.53% | 10000 nM -18.5%

O=C(O)C1=CCCNC1 [guvacine]
inactive: 1 nM 2% | 8.33 nM 5.07% | 100 nM 3.21% | 833.33 nM 6.87% | 10000 nM 6.39%

O=C1OC2(c3ccccc31)c1cc(I)c(O)c(I)c1Oc1c2cc(I)c(O)c1I [erythrosine]
inactive: 1 nM -2.4% | 8.33 nM -1.04% | 100 nM -2.6% | 833.33 nM -4.79% | 10000 nM -12.8%

Cc1[nH]cnc1CN1CCc2c(c3ccccc3n2C)C1=O [alosetron]
inactive: 1 nM -0.13% | 8.33 nM -3.23% | 100 nM -3.51% | 833.33 nM -1.58% | 10000 nM -2.24%

N#Cc1cc2c(OCC(O)CN3CCN(C(c4ccccc4)c4ccccc4)CC3)cccc2[nH]1 (stereo not given)
inactive: 1 nM 0.5% | 8.33 nM -0.23% | 100 nM 0.3% | 833.33 nM 4.21% | 10000 nM -2.26%

Cc1cc(/C=C/C#N)cc(C)c1Nc1ccnc(Nc2ccc(C#N)cc2)n1 [rilpivirine]
inactive: 1 nM 0.35% | 8.33 nM -3.25% | 100 nM -2.82% | 833.33 nM -1.06% | 10000 nM -6.76%

O=C1[C@H](Cc2ccc(O)cc2)N2C(=O)CCN(C(=O)NCc3ccccc3)[C@H]2CN1Cc1cccc2ccccc12
inactive: 1 nM -0.18% | 8.33 nM 0.82% | 100 nM 2.23% | 833.33 nM 1.89% | 10000 nM -3.36%

C[C@](N)(Cc1ccc(O)c(O)c1)C(=O)O [methyldopa]
inactive: 1 nM -0.96% | 8.33 nM 0.87% | 100 nM -0.52% | 833.33 nM -1.66% | 10000 nM 0.52%
